In all, about 340,000 compounds went through this assay and about 240 (0.071%) were called active. The call rests on the fitted dose curve. For the sample, actives were picked, then their nearest neighbours and some compounds at random.
biological target: Snurportin-1 (Homo sapiens) + GTP-binding nuclear protein Ran (Homo sapiens) + Importin subunit beta-1 (Homo sapiens) (UniProt O95149+P62826+Q14974); assay: qHTS Assay for Inhibitors of RanGTP induced Rango (Ran-regulated importin-beta cargo) - Importin beta complex dissociation; conditions: Biochemical FRET Rango-importin beta; series mostly up to 46.1 µM; activity change, negative = inhibition: at the top concentration; further: nearly all actives have a fitted effect of over 45% in size; on activity change, negative = inhibition: % of control where 0% means no effect
Source text: NIH Molecular Libraries Probe Production Centers Network [MLPCN] NIH Chemical Genomics Center [NCGC] MLPCN Grant: R03 MH090808-01A1 Assay Submitter (PI): Petr Kalab NCGC Assay Overview: The small GTPase Ran regulates transport of macromolecules between the nucleus and the cytoplasm (nuclear transport) and has important functions in mitotic spindle assembly, nuclear envelope (NE) formation and nuclear pore complex (NPC) assembly. RanGTP gradient is thought to promote spindle assembly by providing a spatial clue to microtubule nucleation and Aurora A activation. Because the localized release and binding of importin alpha cargos relays this spatial clue to SAFs, inhibitors of the Rango - importin beta complex can then be used in further understanding their role in cell cycle specifically in mitosis progression. […] Activation of Aurora A has been linked to different types of cancer and a number of Aurora kinase inhibitors are being developed as potential canter therapeutics; therefore, identified inhibitors of this complex could be developed into potential anti-mitotic probes for cancer treatment. Purified recombinant proteins Rango - importin beta and RanGTP-RCC1 stock premixes were provided by the assay submitter. The assay used a fluorescence resonance energy transfer (FRET) Rango biosensor that contains the IBB of human snurportin 1 flanked by yellow fluorescent protein (EYFP) at the amino terminus and cerulean CFP10 at the carboxy terminus. […] RanGTP binding to the complex (in the presence of RCC1) releases the Rango from the complex. The flexibility of the IBB in the freed Rango allows the donor - acceptor fluorophores to interact, resulting in a high FRET signal. Inhibitors will therefore be identified based on the ability to interfere with the FRET signal increase. DMSO treated and no RanGTP-RCC1 (buffer only) wells were used as negative and positive controls respectively. FRET readings were obtained at two time points. FRET reading prior to importin beta addition (pre-read) were used flag potential compound interference; FRET reading after importin beta addition (post-read) were used to identify inhibitors.
NCGC Assay Protocol Summary: Two and a half uL/well of Rango- importin beta premix solution (0.1 uM Rango, 0.25 uM importin beta, 1x PBS, 1mM DTT, 0.02% Tween-20, 0.1% BSA final concentrations) was dispensed into 1536-well assay plates (Greiner, solid black medium-binding plates) with Aurora Discovery BioRAPTR Flying Reagent Dispenser (FRD; Beckton-Dickenson). Compound solution (23 nL) was transferred to the assay plate using Kalypsys pin tool equipped with a 1536-pin tool and incubated at room temperature for 5 min followed by a FRET pre-read using the PerkinElmer Envision plate reader. Two and a half uL/well of RanGTP-RCC1 premix solution (0.6 uM Ran, 2mM GTP, 0.2 uM RCC1, 1x PBS, 1mM DTT, 0.02% Tween-20, 0.1% BSA final concentrations) were then added and incubated at room temperature giving a final reaction volume of 5uL. After 45min FRET post-read was obtained via the Envision plate reader using the same optics and settings as the pre-read (CFP/YFP optimized dual optical module D450/D505; excitation mirror CFP 430/24 nm; and emission filters CFP 486/10 nm and YFP 530/10 nm).
Potency means the concentration at half of the fitted maximal effect.

Structure (SMILES) | activity change, negative = inhibition | Potency
Cc1cccc(NS(=O)(=O)c2ccc([N+](=O)[O-])cc2)n1 | -2.17% (inactive) | –
COc1ccc2c(c1)C(=O)CC(c1ccccc1)O2 (stereo unspecified) | -4% (inactive) | –
CN(C(=O)c1cccc(NC(=O)Cc2cccc(NC(=O)C3CCCN(C(=O)C4CC4)C3)c2)c1)C1CCC1 (stereo unspecified) | 9.2% (inactive) | –
COC1=CC(=O)OC(C)(c2ccccc2)C1 (stereo unspecified) | -0.43% (inactive) | –
C[n+]1cccc(C(=O)O)c1 | 10.9% (inactive) | –
O=c1oc2ccccc2c(=O)c2ccccc12 | -1.68% (inactive) | –
COc1cccc2c1C(=O)c1c(O)c3c(c(O)c1C2=O)CC(O)(C(C)=NNC(=O)c1ccc(Cl)c(Cl)c1)CC3OC1CC(N)C(O)C(C)O1 (stereo unspecified) | 8.77% (inactive) | –
Cc1cc(NC(=O)C(C)SCC(=O)Nc2cccc(S(=O)(=O)N3CCCCCC3)c2)no1 (stereo unspecified) | -9.26% (inactive) | –
COC[C@@H]1NS(=O)(=O)c2ccc(Br)cc2O[C@H]1c1ccccc1 | 6.09% (inactive) | –
Cc1ccc(S(=O)(=O)N2CCN(C(=O)c3cc(S(=O)(=O)N4CCOCC4)ccc3F)CC2)cc1 | 6.87% (inactive) | –
O=C1CC(C(=O)O)NC(=S)N1 (stereo unspecified) | -1.44% (inactive) | –
COc1ccc(C(=O)Nc2cccc(/C=C(/CCC(=O)O)c3nc4ccccc4s3)c2)cc1 | 11.4% (inactive) | –
CC(=O)OCC(=O)C1(O)CCC2C3CC(C)C4=CC(=O)CCC4(C)C3C(O)CC21C (stereo unspecified) | -18.3% (inactive) | –
CC(C)(C)C(=O)Nc1cccc(-c2ccc[nH]2)n1 | -8.04% (inactive) | –
Cc1ccc(-c2csc(C(C#N)=C(O)CN3CCN(C(=O)c4ccco4)CC3)n2)cc1 | 2.16% (inactive) | –
O=C(CN1C(=O)/C(=C\c2ccc(C(F)(F)F)cc2)Sc2ccccc21)NCc1ccco1 | – | 11.6 µM [inconclusive] (active)
CCC(C)C1(C2CCCC2)NC(=O)NC1=O (stereo unspecified) | -4.04% (inactive) | –
CCOc1ccccc1NC(=S)C(=C([O-])c1ccc2c(c1)OCCO2)[n+]1ccc(CC)cc1 | 7.69% (inactive) | –
CCOC(=O)N(Cc1ccccc1)C1CC1 | -14.1% (inactive) | –
CC(=O)c1cccc(-c2ccc(CN3C(CC(C)C)C(=O)N(Cc4cn(CC5CCCCC5)nn4)CCS3(=O)=O)cc2)c1 (stereo unspecified) | 5.63% (inactive) | –
CC1CN(Cc2ccco2)C(=S)N(c2ccccc2)C1=O (stereo unspecified) | 0.667% (inactive) | –
CC(=O)CSc1nc(CCc2ccccc2)c(C#N)c(=O)[nH]1 | -1.86% (inactive) | –

Structure (SMILES) | activity change, negative = inhibition | Potency
O=C(c1cccc(S(=O)(=O)N2CCCCCC2)c1)N1CCN(Cc2ccccc2)CC1 | 0.329% (inactive) | –
O=C(/C=C/Nc1ccc(S(=O)(=O)Nc2cnc3ccccc3n2)cc1)c1cccnc1 | – | 3.26 µM [inconclusive] (active)
O=C(Cc1ccc([N+](=O)[O-])cc1)NCCc1ccc2c(c1)OCO2 | 12.1% (inactive) | –
CC(C)(C)c1nnc2sc(SCC(O)=C(C#N)c3nc4ccccc4[nH]3)nn2c1=O | -17.3% (inactive) | –
CN(C)CCNC(=O)c1ccc(Cl)c2cc3ccccc3nc12 | -25.3% (inactive) | –
O=C(CCCCCN1C(=O)c2cccc3cccc(c23)C1=O)NCc1ccco1 | 4.95% (inactive) | –
COc1ccccc1N(CC(=O)Nc1c(C)n(C)n(-c2ccccc2)c1=O)S(=O)(=O)c1ccccc1 | 15.2% (inactive) | –
COc1ccccc1C(=O)c1ccccc1C(=O)c1ccccc1 | 6.28% (inactive) | –
Cc1cccc(CC2(O)C(=O)Nc3ccccc32)n1 (stereo unspecified) | 16.1% (inactive) | –
CCCN(CCC)S(=O)(=O)c1cc2c(cc1Br)CCN2C(=O)CC | -8.15% (inactive) | –
CCc1ccc(C(=O)C(C)OC(=O)CN2C(=O)NC3(CCCC3)C2=O)cc1 (stereo unspecified) | 9.43% (inactive) | –
Cc1nc2ccc(N)nc2nc1C | -10.7% (inactive) | –
O=C(CC1CCCCC1)NCc1ccco1 | -9.28% (inactive) | –
Nc1ccc2c(c1)C(O)c1ccc(Cl)cc1-2 (stereo unspecified) | 12% (inactive) | –
CC(=NNC(=S)N1CCCCCC1)c1ccccn1 | -12.1% (inactive) | –
COC1=NC2=NCCN2C(OC)=N1 | 0.279% (inactive) | –
CCCN(C(=O)COC(=O)CNS(=O)(=O)c1ccc(NC(C)=O)cc1)C1CCS(=O)(=O)C1 (stereo unspecified) | -7.66% (inactive) | –
Cc1onc(-c2c(F)cccc2Cl)c1C(=O)Nc1cccc(S(=O)(=O)N2CCCCC2)c1 | 4.01% (inactive) | –
Cn1cc(C2OC(=O)c3ccccc32)c2ccccc21 (stereo unspecified) | -1.39% (inactive) | –
CN(C(=O)c1cccc(NC(=O)Cc2ccc(NC(=O)C3CCCN(C(=O)C4CCCC4)C3)cc2)c1)C1CCC1 (stereo unspecified) | 4.82% (inactive) | –
NC(=S)NN=C1CCCC(C(F)(F)F)C1 (stereo unspecified) | -1.47% (inactive) | –
CCc1nnc(NC(=O)c2cc(S(=O)(=O)N3CCN(CC)CC3)ccc2Cl)s1 | -2.92% (inactive) | –

Structure (SMILES) | activity change, negative = inhibition | Potency
CCC(=O)N1CCc2cc(Br)c(S(=O)(=O)NCCN3CCCCC3CC)cc21 (stereo unspecified) | -5.08% (inactive) | –
CN(CCc1ccccc1)C(=O)c1cccc(NC(=O)Cc2cccc(NC(=O)C3CCCN(C(=O)CCc4ccccc4)C3)c2)c1 (stereo unspecified) | -6.42% (inactive) | –
Cc1nc(N)nc(SCc2ccc([N+](=O)[O-])cc2)c1N | -1.08% (inactive) | –
O=C(Cc1ccc(NC(=O)C2CCCN(C(=O)C3CCCCC3)C2)cc1)Nc1cccc(C(=O)N2CCCCC2)c1 (stereo unspecified) | -0.0587% (inactive) | –
COc1ccc(CCNC(=O)c2ccc(NC(=O)CC3SC(N4CCCCC4)=NC3=O)cc2)cc1OC (stereo unspecified) | 19.5% (inactive) | –
C[C@@H]1NS(=O)(=O)c2cc(Cl)ccc2O[C@@H]1c1ccccc1 | 7.4% (inactive) | –
CSc1ncnc2c1ncn2CC(=O)C1CCC2C3CCC4=CC(=O)CCC4(C)C3CCC12C (stereo unspecified) | -2% (inactive) | –
Nc1ncnc2c1cnn2C1CC(O)C(CO)O1 (stereo unspecified) | 0.102% (inactive) | –
O=[N+]([O-])c1cccc(C=NN=Cc2ccccc2O)c1 | 12.1% (inactive) | –
Cc1nc(N)nc(Cl)c1CCC1OCCO1 | 18.9% (inactive) | –
O=C1C(=O)N(c2ccccc2)C(c2ccccc2)C1c1ccccc1 (stereo unspecified) | -1.36% (inactive) | –
Cc1ccc(OCCNC(=O)c2cccc(S(=O)(=O)N3CCN(Cc4ccccc4)CC3)c2)cc1 | 1.12% (inactive) | –
CC(NC(=O)c1ccccc1)C(=O)OCC(=O)Nc1cccc(S(=O)(=O)N2CCCC2)c1 (stereo unspecified) | 4.12% (inactive) | –
O=C(OCCOc1ccccc1Cl)c1cc(S(=O)(=O)N2CCCCC2)ccc1N1CCOCC1 | -8.97% (inactive) | –
Cc1cc(OCCCC(=O)Nc2cc(S(=O)(=O)N3CCOCC3)ccc2N2CCOCC2)ccc1Cl | 0.551% (inactive) | –
CCC1([N+](=O)[O-])COC(c2ccc(C(C)C)cc2)OC1 (stereo unspecified) | 4.48% (inactive) | –
CSCCC(NS(=O)(=O)c1ccc(C)cc1)C(=O)N(C)CC(=O)Nc1ccccc1Br (stereo unspecified) | -5.32% (inactive) | –
O=C(NN=Cc1ccccc1O)NN=Cc1ccccc1O | 25.5% (inactive) | –
CC(C)c1cc(N=O)cc(C(C)C)c1O | 16.3% (inactive) | –
O=S1(=O)CCOC[C@H](Cc2ccccc2)N1Cc1ccccc1Br | -14.1% (inactive) | –
Nc1ccc2c(c1)C(=Cc1cccnc1)c1ccccc1-2 | -0.303% (inactive) | –
CC(C)CN1CC(C)C(=O)N(c2ccccc2)C1=S (stereo unspecified) | 0.708% (inactive) | –
